Among the data in PubChem BioAssay AID2435 (The Scripps Research Institute Molecular Screening Center, 2010) are activation values, retold here.

Hit rate of the full screen: of about 320,000 compounds, about 1,000 (0.31%) were called active. The sample holds actives, similar compounds and a random draw of the others, so the mix is not that of the screen.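 Rule for the calls: active = activation above the mean of all tested compounds plus 3 SD, cutoff set per screening run (cut at about 20% in these data); inactive = the rest.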

Chain of Oxytocin receptor (Homo sapiens) (P30559 whole entry, looked up): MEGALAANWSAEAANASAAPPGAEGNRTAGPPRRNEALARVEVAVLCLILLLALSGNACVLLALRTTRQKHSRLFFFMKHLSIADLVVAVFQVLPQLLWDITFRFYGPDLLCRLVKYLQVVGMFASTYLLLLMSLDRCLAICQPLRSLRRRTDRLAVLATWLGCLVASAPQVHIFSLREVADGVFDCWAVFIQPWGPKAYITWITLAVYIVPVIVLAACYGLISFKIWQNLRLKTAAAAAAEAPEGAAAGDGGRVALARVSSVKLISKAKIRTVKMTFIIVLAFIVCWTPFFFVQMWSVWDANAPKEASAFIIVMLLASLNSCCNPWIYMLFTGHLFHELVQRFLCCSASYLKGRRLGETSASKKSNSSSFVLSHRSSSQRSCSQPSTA

The test has as its target Oxytocin receptor (Homo sapiens) (UniProt P30559). The test can be described thus: oxytocin receptor activation by calcium flux – fluorescence, CHO-OTR cells, Fluo-8 calcium, primary screen (AID 2435).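 Note: peak over basal fluorescence ratio from a 100 s FLIPR kinetic read.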 The note with it: Fluo-8 calcium fluorescence, at 3 µM, hits give high values, normalized: DMSO 0%, oxytocin 100%.
As for `COc1cc(OC)cc(C(=O)N[C@H](C(=O)OCC(=O)NC(C)c2ccccc2)C(C)C)c1` (stereo not given in full), the activation was 76.7% (active).
The same measure for `CCCCOc1ccc(CON(C(C)=O)C(C)=O)cc1Cl`: -0.28% (inactive).
The same measure for `CC(C)[C@H](NC(=O)N1CCn2c1nc1ccccc12)C(=O)NCc1ccc2c(c1)OCO2`: -1.49% (inactive); for `CN(CCc1ccccc1)C(=O)c1cccc(NC(=O)Cc2ccc([N+](=O)[O-])cc2)c1`: 13.1% (inactive).
Next, `Cc1ccc(NC(=O)C(CC(=O)O)C2CCCO2)c(C)c1` (stereo not given): -0.43% (inactive); `COc1ccc(-c2csc3ncnc(N4CCN(S(=O)(=O)c5ccccc5C#N)CC4)c23)cc1`: -0.22% (inactive); `c1ccc(C2CNCc3c2ccc2ccccc32)cc1` (stereo not given): 22.4% (active).
On to `Cc1ccc(-n2ncc3c(Nc4cccc(C(=O)O)c4)ncnc32)cc1`, for which the activation is -1.04% (inactive).
The same measure for `N#C/C(=C/c1ccc(N2CCCCC2)o1)C(=O)NCCc1c[nH]c2ccccc12`: 27.2% (active); for `Cc1ccc2oc(=O)c3cnn(CC(=O)N(Cc4ccco4)C4CCCCC4)c3c2c1`: -1.36% (inactive).
The same measure for `CCCc1cc(=O)[nH]c(SCC(=O)N2CCN(S(=O)(=O)c3ccc(C)cc3C)CC2)n1`: -1.06% (inactive); for `CCCn1nc(C(=O)N2CCCc3ccccc32)c2ccccc2c1=O`: -1.8% (inactive).
The same measure for `O=C(O)/C=C/c1ccc(OCCCF)cc1`: 0.01% (inactive).
As to `COc1ccccc1OCCNCC(O)COc1cccc2[nH]c3ccccc3c12` (stereo not given), the activation was 20.7% (active).
Next, `CC1=CC(=C(C#N)c2nc3ccccc3s2)C=C(C)N1c1ccc(F)cc1F`: 0.27% (inactive).
Next, `CN(C)CC(O)COc1ccc(C(C)(C)c2ccc(OCC(O)CN(C)C)cc2)cc1` (stereo not given): 1.29% (inactive); `CCCC(O)(c1ccc(OC)cc1)C(CN(C)C)c1ccccc1` (stereo not given): 1.32% (inactive); `CC1CCc2[nH]c3ccc(C(=O)N(C)CC(=O)Nc4cccc(F)c4)cc3c2C1` (stereo not given): 2.82% (inactive).
The same measure for `Cc1cc(C)cc(OCC(=O)NC(C)c2ccccc2)c1` (stereo not given): -2.21% (inactive).
Consider `CC(/C=C/c1ccccc1)=N\NC(=O)C1CC1(C)c1ccccc1` (stereo not given), for which the activation is -2.09% (inactive).
Next, `Brc1ccc(C2=CC(c3ccco3)n3ncnc3N2)cc1` (stereo not given): 16.4% (inactive); `Cn1c2ccccc2c(=O)c2c(O)cccc21`: -1.89% (inactive).
`Cc1nc(-c2ccc(Cl)cc2)sc1C1(C)CC(c2ccccc2F)=NO1` (stereo not given): the activation was -0.58% (inactive).
On to `CCOc1cc(/C=C2/C(=N)N3OC(C)=CC3=NC2=O)ccc1OC`, for which the activation is -0.04% (inactive).
The same measure for `Cc1ccccc1N1CC(C(=O)Nc2ccc(S(=O)(=O)N3CCCC3)cc2)CC1=O` (stereo not given): 1.72% (inactive); for `Cc1nn(Cc2ccccc2)c(C)c1CNC(=O)c1ccc(F)c(S(=O)(=O)N2CCOCC2)c1`: 3.05% (inactive).
The same measure for `COCCn1c(N)c(NCc2ccccc2)c(=O)[nH]c1=O`: 0.2% (inactive); for `O=C(O)CCn1c(O)c(C=C2N=c3ccccc3=N2)sc1=S`: 0.13% (inactive); for `CC(CO)(CO)NC(=O)c1ccc(=O)[nH]n1`: 45.8% (active).
Next, `C=CCN(C(=O)Nc1ccc2oc(C)nc2c1)c1ccccc1`: -0.77% (inactive); `N#C/C(=C/c1ccc(N2CCOCC2)o1)C(=O)N1CCOCC1`: 4.33% (inactive); `COCCNC(=O)NC(=O)COC(=O)C1(c2ccc(Cl)cc2)CC1`: -1.47% (inactive).
For the molecule `COc1ccc(NS(=O)(=O)c2ccc(Oc3c(C#N)cccc3C#N)cc2)cc1`, the activation is 21.2% (active).
For the molecule `CCOC(=O)C1=C(NC(=S)NC(=O)c2ccccc2)c2ccccc2CC1(C)C`, the activation was 25.1% (active).
Next, `Cc1cccc(NC(=S)NCCc2ccc(Cl)cc2)c1C`: -1.48% (inactive); `Cc1ccc(S(=O)(=O)N2CCN(C(=O)N3CCOCC3)CC2)c(C)c1`: 0.27% (inactive).
`Cc1ccc(OS(=O)Nc2cccc3nccnc23)cc1` (stereo not given): the activation was 0.23% (inactive).
Next, `CN(C)c1ccc(/C=C2\NC(=S)N(Cc3ccccc3)C2=O)cc1`: 51.8% (active); `COc1ccc(CNC(=O)CCC(=O)Nc2nnc(C(C)C)s2)cc1`: -0.01% (inactive).
The same measure for `COc1ccc(OC)c(NC(=S)N2CCc3ccccc3C2)c1`: -1.2% (inactive); for `Cn1cccc1C1(C(F)(F)F)NCCNC1=O` (stereo not given): 1.22% (inactive); for `CCOC(=O)N1CCN(CCC(=O)Nc2ccccc2)CC1`: -0.17% (inactive).
Next, `CCc1ccc(-c2nn(-c3ccccc3C)cc2C(=O)N2CCN(C3CCS(=O)(=O)C3)CC2)cc1` (stereo not given): 2.09% (inactive); `CCc1noc(C)c1C(=O)NNC(=O)c1ccc(F)cc1`: 0.43% (inactive); `COc1cc(OC)c(-n2cc(-c3ccc(Cl)cc3)[nH]c2=O)cc1Cl`: 42.2% (active).
In the case of `O=c1c2ccccc2nc2n1C(CSc1ccc(Cl)cc1)CN2` (stereo not given), the activation was 25.6% (active).
The same measure for `COc1cc(OC)c(N2CC(C(=O)Nc3cc(Cl)ccc3N3CCOCC3)CC2=O)cc1Cl` (stereo not given): 10.6% (inactive); for `O=C(NCc1ccco1)/C(=C/c1cccc([N+](=O)[O-])c1)NC(=O)c1ccco1`: -0.34% (inactive); for `CCc1cccc(CC)c1NC(=O)COc1ccccc1C(=O)c1cc(C#N)c(=O)n(C2CCCCC2)c1`: 2.32% (inactive).
Next, `COc1cc(C(=O)NC2CCN(C)CC2)ccc1Nc1ncc2c(n1)N(C1CCC(O)CC1)CCC(=O)N2C` (stereo not given): 0.79% (inactive).
Next, `CCCn1nc2cc(C(=O)NCc3ccccc3)ccc2c1OCC`: -2.12% (inactive); `COc1ccc(N2CCN(C(=O)[C@@H](NC(=O)c3cc(OC)cc(OC)c3)C(C)C)CC2)cc1`: -0.71% (inactive).
For the molecule `O=C(Nc1ccc(S(=O)(=O)Nc2ncccn2)cc1)C12CC3CC(CC(C3)C1)C2`, the activation was -0.32% (inactive).
The same measure for `Cc1onc(-c2ccccc2)c1C(=O)Nc1ccccc1C#N`: -1.5% (inactive).
Consider `CCOc1ncccc1C(=O)NCCc1ccc(OC)cc1`, for which the activation is -1.34% (inactive).
Next, `O=C(/C=C(O)/C=C/c1ccc(O)cc1)/C=C/c1ccc(O)cc1`: 99.9% (active); `O=S(=O)(c1cccc(Cn2nnc(-c3ccc(F)cc3)n2)c1)N1CCOCC1`: 18.4% (inactive); `CN(CC(=O)Nc1ccc(OC(F)(F)F)cc1)C(=O)C1CCC1`: 3.13% (inactive).
Turning to `N#CC1(NC(=O)COC(=O)CCN=C2NS(=O)(=O)c3ccccc32)CCCCC1`, the activation is 0.35% (inactive).
The same measure for `c1ccc2c(CCN3CCNC[C@H]3Cc3cccc4ccccc34)cccc2c1`: 8.2% (inactive).
Next, `COC(=O)CSc1nc2ccccc2c(=O)n1Cc1ccccc1`: -1.02% (inactive); `O=C(CCNC(=O)c1ccccc1)Nc1nc2ccccc2s1`: 2.26% (inactive); `CCOc1ccc(C)cc1S(=O)(=O)NC1CCCCCC1`: -1.02% (inactive).
Turning to `CC1CCN(c2c(NCc3ccc(C(=O)NCc4ccccc4)cc3)c(=O)c2=O)CC1`, the activation is 0.21% (inactive).
The same measure for `COc1ccccc1NC(=O)/C=C/C(N)=O`: 0.46% (inactive); for `COc1cc(/C=C(\C#N)c2nc3c(s2)CC(C)CC3)ccc1O` (stereo not given): 12.7% (inactive); for `Cc1ccc(S(=O)(=O)N(CC(=O)NN=C2CCN(C)CC2)c2ccc(F)cc2)cc1`: -1.6% (inactive).
Next, `COc1ccccc1CNS(=O)(=O)c1cc2c3c(c1)CCC(=O)N3CCC2`: 2.19% (inactive); `CCCCC(=O)NNC(=S)NC(=O)C(c1ccccc1)c1ccccc1`: 68.1% (active); `CCCCCCCCCCOC(=O)Cn1c(COc2ccc(C)cc2)[n+](C)c2ccccc21`: -1.93% (inactive).
The same measure for `COc1ccc(NS(=O)(=O)c2ccc(NC(=S)NC(=O)CC(C)C)cc2)cc1`: 22.5% (active).
Take `O=C(NCCCc1ccccc1)C(=O)NCC1OCCN1S(=O)(=O)c1ccccc1` (stereo not given): the activation was -0.3% (inactive).
The same measure for `S=C(NCC1COc2ccccc2O1)Nc1ccc(Br)cc1` (stereo not given): 6.93% (inactive).
Next, `COc1ccc(C(=O)NC(=S)NNC(=O)CCc2ccccc2)cc1`: 46% (active).
Next, `Cc1ccc(NC(=O)CN(C)C(=O)c2cccc(S(=O)(=O)N3CCCC3)c2)cc1`: -1.01% (inactive).
Take `Cc1ccc(C)c(CN2CCC(CNC(=O)Nc3ccc(C)c(F)c3)CC2)c1`: the activation was 2.73% (inactive).
On to `NC(=O)C1=C[C@H](c2csc3ccccc23)C[C@H](OCc2ccc(CO)cc2)O1`, for which the activation was 25.9% (active).
The same measure for `CCOC(=O)Cn1c(-c2cccnc2Cl)nc2ccccc21`: 0.33% (inactive); for `CCOc1cc(-c2cc(-c3ccc(NC(C)=O)cc3)nc(N)c2C#N)ccc1O`: 1.58% (inactive); for `CCCCCCCCCCCCN1C(=O)CSC1c1cccnc1` (stereo not given): -0.53% (inactive).
Next, `CC(O)CNCCOc1cccc(Oc2ccccc2)c1` (stereo not given): 2.15% (inactive).
The same measure for `Cn1c(C(=O)OC(C(=O)NC2CCCCC2)c2ccccn2)cc2sccc21` (stereo not given): -2.18% (inactive); for `COc1cc(NC(=O)NCC2CCN(Cc3ccc(C)cc3)CC2)cc(OC)c1OC`: 1.34% (inactive); for `c1ccc2c(c1)OCC(CNc1ncnc3nc[nH]c13)O2` (stereo not given): 80.8% (active).
As to `CC(C)(c1ccccc1)c1ccc(OCCN2CCCC2)cc1`, the activation was 16% (inactive).
On to `CCCc1nc2ccccc2c(C(=O)OCc2nnc(-c3cc(OC)c(OC)c(OC)c3)o2)c1CC`, for which the activation was 0.34% (inactive).
The same measure for `O=C(Cc1ccc(Cl)cc1)NC(=S)Nc1ccccc1O`: 55.4% (active).
The same measure for `OCCCC1CCCCN1Cc1nc(Cc2ccccc2Cl)no1` (stereo not given): 1.04% (inactive).
The same measure for `COc1cc(NC(=O)CN2C(=O)NC(C)(c3ccc(OC(F)F)cc3)C2=O)cc(OC)c1OC` (stereo not given): 2.87% (inactive).
Take `C=CCSc1nc2c(c(=O)[nH]c(=O)n2C)n1Cc1ccccc1`: the activation was -0.23% (inactive).
